Results on eight compounds are retold here after PubChem BioAssay (NCI).

Holding throughout (assay): NCI-60 one-dose screen, 48 h (100 = growth as untreated, 0 = no growth, -100 = all killed)
Holding throughout (details): 10 µM unless noted

For experiment [1], the system named is SR leukemia.
Experiment [2] relates to RPMI-8226 leukemia.
In experiment [3] the test system is OVCAR-8 ovarian.
In experiment [4] the test system is OVCAR-5 ovarian.
Experiment [5] has as its system OVCAR-4 ovarian.
The test system of experiment [6] is SK-OV-3 ovarian.
Experiment [7] has as its system IGROV1 ovarian.
Experiment [8] relates to OVCAR-3 ovarian.
The subject of experiment [9] is HS 578T breast.
Experiment [10] concerns NCI/ADR-RES ovarian.
Experiment [11] deals with T-47D breast.
Experiment [12] has as its system BT-549 breast.
Experiment [13] deals with MDA-MB-435 melanoma.
Experiment [14] concerns SW-620 colon.
The test system of experiment [15] is MCF7 breast.
Experiment [16] has as its system HCT-116 colon.
Experiment [17] deals with HCC-2998 colon.
Experiment [18] deals with KM12 colon.
Experiment [19] deals with MDA-MB-468 breast.

Each structure is given as a SMILES string. About 83,000 compounds went through this panel and 20% of them were active in at least one assay; those are over-represented in the sample as a whole.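 96-well plates, one dose, 48 hours. Percent growth reported; active if below 10.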 Values without a mark were called inactive. Active and inactive are the calls of the source.

For the compound `C#CCOc1cc(N(CC)CC)ccc1C(C(=O)NC(C)(C)C)N(C(=O)C1CCc2cc(F)ccc2O1)c1ccc(F)cc1` (configuration not stated), the growth was 26.7% in experiment [1]; 25.4% in experiment [2]; 52.4% in [3]; 69.7% in [4]; 51% in experiment [5]; 62.4% in [6]. In addition, the growth in experiment [7] was 68.2%; in experiment [8], 47.9%; in experiment [9] it was 64.4%; in [10], 56.8%; in experiment [11], 40.3%; in [12], 50.9%. Also, the growth in experiment [13] is 54.4%; in [14] it was 58.6%; in experiment [15], 20.2%; in experiment [16], 27.1%; in [17], 71.9%; in experiment [18], 25.7%. Besides, the growth in experiment [19] was 33.2%.

As for `COc1ccc(NC(=O)[C@H](C)N)cc1C(=O)Nc1cccc(C2CC(=O)c3c(cc(OC)c(OC)c3OC)O2)c1` (some centres not stated), the growth in [1] was 63.8%; in experiment [2], 55.3%; in experiment [3] it was 68.8%; in [4], 104%; in [5], 81.7%; in experiment [6] it was 146%. In addition, the growth in [7] is 98.7%; in experiment [8] it was 91.9%; in experiment [9] it was 95.8%; in experiment [10], 86.1%; in experiment [11], 53.7%; in experiment [12], 67.3%. Besides, the growth was 93.2% in experiment [13]; 99.4% in experiment [14]; 72.1% in experiment [15]; 93.9% in experiment [16]; 109% in experiment [17]; 87% in experiment [18]. In addition, in [19], the growth is 76.1%.

On to `COc1cc(/C=C/C(=O)c2ccccc2)ccc1Oc1nc(Nc2ccc(F)cc2)nc(N(C)C)n1`, for which the growth in experiment [1] was 1.38% (active); in experiment [2], -8.57% (active); in experiment [3] it was 22.1%; in experiment [4], 49.1%; in [5], 27.7%; in experiment [6] it was 79.7%. Further, the growth in [7] was 48.8%; in [8], 39.4%; in experiment [9], 36.2%; in experiment [10], 11.3%; in experiment [11], 13%; in experiment [12], -6.57% (active). For the same compound, the growth in [13] was 24.9%; in [14], -0.837% (active); in [15], 5.96% (active); in [16] it was -83.1% (active); in experiment [17], 59%; in [18], 40.8%. Also, the growth in experiment [19] is 21.5%.

Consider `O=C(CN1C(=O)/C(=C/c2ccccc2Cl)SC1=S)N1CCOCC1`, for which the growth in experiment [1] was 34.3%; in experiment [2], 58.8%; in [3], 97.1%; in experiment [4], 98.3%; in experiment [5], 78.2%; in experiment [6], 124%. Moreover, the growth in experiment [7] was 107%; in [8], 77.1%; in [9] it was 106%; in experiment [10], 95.5%; in experiment [11] it was 70.9%; in [12] it was 119%. For the same compound, the growth was 91.3% in experiment [13]; 38.6% in [14]; 49.6% in [15]; 61.1% in [16]; 124% in [17]; 101% in experiment [18]. The growth in experiment [19] was -2.81% (active).

For the compound `O=C(c1ccc(OCCN2CCOCC2)cc1)C1[C@H](c2ccc(Cl)cc2)[C@@H](c2ccccc2)NC12C(=O)Nc1ccc(Cl)cc12` (some centres not stated), the growth in [1] is -46.3% (active); in experiment [2] it was 15.5%; in experiment [3], 39%; in experiment [4], 50.5%; in experiment [5], 48.3%; in experiment [6], 50.1%. The growth in experiment [7] was 24%; in experiment [8] it was 40.4%; in experiment [9], 59.1%; in experiment [10] it was 24.5%; in [11], 34.6%; in [12], 57.1%. Besides, the growth was 42% in experiment [13]; 41.5% in experiment [14]; 4.28% (active) in [15]; 11.5% in experiment [16]; -30% (active) in experiment [17]; 16.4% in [18]. Further, in experiment [19], the growth was -7.83% (active).

Consider `C=C1CCC2C3(C)COC(c4cccs4)OC3CCC2(C)C1CC(Sc1ccccc1)C1=CCOC1=O` (configuration not stated), for which the growth is 46.1% in experiment [1]; 16.1% in experiment [2]; 66% in experiment [3]; 102% in [4]; 83.6% in [5]; 131% in [6]. Also, the growth in experiment [7] is 95.5%; in experiment [8], 86.1%; in experiment [9] it was 112%; in experiment [10], 2.64% (active); in experiment [11], 82.3%; in experiment [12], 25.8%. The growth is 87.2% in experiment [13]; 80% in [14]; 38.2% in experiment [15]; 32.4% in experiment [16]; 81.5% in experiment [17]; 89.2% in experiment [18]. The growth in [19] is 90.5%.

With `COc1cccc(-c2nc(Nc3ccc(S(N)(=O)=O)cc3)c3ccccc3n2)c1`, the growth was 23.6% in experiment [1]; 6.94% (active) in experiment [2]; 35.5% in experiment [3]; 72.5% in experiment [4]; 35.1% in [5]; 73.5% in experiment [6]. In addition, the growth in experiment [7] was 42.4%; in experiment [8], 22.9%; in experiment [9], 44%; in experiment [10], 26.4%; in experiment [11], 20.9%; in experiment [12], 54.5%. In addition, the growth in experiment [13] was 38.8%; in [14], 36.1%; in experiment [15] it was 19.8%; in experiment [16] it was 32.2%; in experiment [17], 6.44% (active); in experiment [18], 6.75% (active). Moreover, in [19], the growth was 24%.

For the compound `C=C1CCC2C3(C)COC(c4ccccc4)OC3CCC2(C)C1CC(Sc1ccccc1)C1=CCOC1=O` (configuration not stated), the growth in experiment [1] is 8.04% (active); in experiment [2], 3.18% (active); in [3], 12.9%; in experiment [4], 58.5%; in experiment [5], 50.4%; in experiment [6], 120%. Moreover, the growth in experiment [7] was 58%; in experiment [8], 44%; in experiment [9], 94.1%; in [10], -22.7% (active); in experiment [11] it was 33.1%; in experiment [12] it was -19% (active). For the same compound, the growth was 45.8% in experiment [13]; 14.8% in [14]; 17% in experiment [15]; 4.36% (active) in experiment [16]; 36.8% in experiment [17]; 47.5% in experiment [18]. Moreover, the growth in [19] is 27.3%.
